From PubChem BioAssay AID1851 (National Center for Advancing Translational Sciences (NCATS), 2009) come the findings set out here.

Molecules are shown by their SMILES. Among all 16,000 compounds or so, about 4,000 (25%) were called active. Roughly 26% stayed inconclusive and do not appear here. The list is a sample of the results. Unmarked numbers belong to inactive results. Calls come from the whole dose curve; as a rule, active = well fitted curve in the direction sought with a large enough effect; inconclusive = small, poorly fitted or top-dose-only effect, or effect the other way; inactive = no such curve, though single readings can be large or run the other way.
% is set by controls: 0 for no effect and ±100 for the full control effect.

Chain of Cytochrome P450 2C9 (Homo sapiens) (P11712 whole entry, looked up): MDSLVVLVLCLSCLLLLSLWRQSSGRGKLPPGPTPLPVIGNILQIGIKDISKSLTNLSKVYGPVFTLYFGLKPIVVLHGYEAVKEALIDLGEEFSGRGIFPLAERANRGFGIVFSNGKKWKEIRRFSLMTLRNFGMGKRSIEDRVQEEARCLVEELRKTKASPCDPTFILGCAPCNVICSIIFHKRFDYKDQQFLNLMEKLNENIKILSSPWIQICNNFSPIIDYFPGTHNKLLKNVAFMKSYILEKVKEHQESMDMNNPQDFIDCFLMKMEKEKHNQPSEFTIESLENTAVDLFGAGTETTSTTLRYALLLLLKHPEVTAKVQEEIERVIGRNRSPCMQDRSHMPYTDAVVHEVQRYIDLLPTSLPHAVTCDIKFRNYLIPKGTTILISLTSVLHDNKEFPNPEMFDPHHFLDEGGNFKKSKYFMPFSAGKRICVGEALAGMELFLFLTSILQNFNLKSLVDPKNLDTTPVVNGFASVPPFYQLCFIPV

The assay addresses Cytochrome P450 2C9 (Homo sapiens) (UniProt P11712). Put plainly: Cytochrome panel assay with activity outcomes. The note with it: recombinant CYP, pro-luciferin dealkylation, luminescence, p450-cyp2c9; series mostly up to 57.1 µM.
For orientation: AC50 means the concentration giving half of the maximal activity seen. Take `COc1ccc(NC(=O)N2CCC3(CC2)CCN(S(C)(=O)=O)CC3)cc1`: the AC50 was 15.8 µM (active).

In the case of `CCNc1ncc2nc(C)c(=O)n(Cc3ccc(F)cc3)c2n1`, the AC50 entry was “inactive”.

For the compound `CCOC(=O)N/N=C1/C[C@@H](O)[C@@H](O)[C@@H]2[C@@H]3C(=O)N(C(C)(C)C)C(=O)[C@H]3CC[C@H]12`, the activity, negative = inhibition is -0.388% [at 11.4 µM].

Take `COC(=O)N1CCC2(CC1)CCN(c1cccc(-c3ccccc3)c1)CC2`: the AC50 entry was “inactive”.

Consider `c1ccc(-c2nnn(CCN3CCCCC3)n2)cc1`, for which the activity, negative = inhibition was 3.45% [at 11.4 µM].

`CCCn1c(=O)c2c(ncn2C)n(CCC)c1=O`: the AC50 result was “inactive”.

With `Cc1ccc(/C=N/n2c(-c3cccs3)n[nH]c2=S)cc1`, the AC50 was 1.58 µM (active).

In the case of `CC(C)NNC(=O)c1ccncc1`, the AC50 entry is “inactive”.

`COC(=O)c1c(-c2cc(OC)c(OC)c(OC)c2)c2ccc(OCc3ccccn3)cc2c(=O)n1-c1ccc(N)cc1`: the AC50 was 3.98 µM (active).

As for `NC(=O)c1ccc[n+](CC(=O)OCCC23CC4CC(CC(C4)C2)C3)c1`, the AC50 entry was “inactive”.

For `O=C(CSc1nc2ccccc2s1)N1c2ccccc2Sc2ccccc21`, the AC50 was 1.12 µM (active).

On to `Cc1ccc2c(CC(=O)OCc3cc(=O)n4c(n3)sc3ccccc34)coc2c1`, for which the AC50 was 7.94 µM (active).

For the compound `O=S(=O)(O)c1ccc(-c2nnc(-c3ccccn3)nc2-c2ccc(S(=O)(=O)O)o2)o1`, the activity, negative = inhibition was -9.22% [at 11.4 µM].

For `CCN(CC)c1ccc(NC(=O)CSc2nnc3nc(C)cc(C)n23)cc1`, the AC50 result was “inactive”.

Consider `OCCCSCCO`, for which the activity, negative = inhibition is 11.5% [at 11.4 µM].

On to `CCCC(=O)Nc1cc(-c2cn3cccnc3n2)ccc1OC`, for which the AC50 result was “inactive”.

Regarding `O=C1CN=C(Nc2ccccc2)N1Cc1cccs1`, the AC50 was 17.8 µM (active).

`O=C(NCc1n[nH]c(=S)n1-c1cccc(Cl)c1)c1ccc(S(=O)(=O)N2CCCC2)cc1`: the AC50 is 17.8 µM (active).

Consider `COc1cc2c(cc1OC)-c1cc(=Nc3c(C)cc(C)cc3C)n(C)c(=O)n1CC2`, for which the AC50 is 1.26 µM (active).

`N[C@H](C(=O)O)[C@H](O)C(=O)O`: the AC50 result was “inactive”.

In the case of `CN(C)CCOC(=O)COc1ccc(Cl)cc1`, the AC50 entry is “inactive”.

For the compound `Cc1nc(SCc2cccc(Oc3ccccc3)c2)n[nH]1`, the concentration at half-maximal activity (AC50) is 15.8 µM (active).

For the compound `O=c1oc2cc(N=Cc3ccc4c(c3)OCO4)ccc2c2ccccc12`, the activity, negative = inhibition was -21.1% [at 11.4 µM].

For the compound `N#Cc1cccc(NC(=O)N2CCC3(CC2)CCN(C(=O)c2csnn2)CC3)c1`, the AC50 result was “inactive”.

Consider `CCOc1cc(CNCCc2ccc(S(N)(=O)=O)cc2)cc(Cl)c1OCc1ccccc1`, for which the AC50 is 12.6 µM (active).

As to `CCOc1ccc(NC(=O)N2CCC(C(N)=O)(N3CCCCC3)CC2)cc1`, the AC50 result is “inactive”.

Consider `COc1cc2nncc(SCc3ccc(Cl)c(Cl)c3)c2cc1OC`, for which the activity, negative = inhibition is -3.4% [at 11.4 µM].

In the case of `O[C@H](COc1ccccc1)CN1CCCCC1`, the activity, negative = inhibition is 9.06% [at 11.4 µM].

`CC(=O)OCC(=O)[C@@]1(O)CC[C@@H]2[C@H]3CCC4=CC(=O)CC[C@]4(C)[C@]3(F)[C@@H](O)C[C@@]21C`: the AC50 result is “inactive”.

With `O=C(CCn1c(=S)[nH]c2ccccc2c1=O)NCCCN1CCOCC1`, the AC50 entry is “inactive”.

Regarding `Cc1ccc(N(CCC#N)C(=O)CSc2ccc3c(c2)OCCO3)cc1`, the AC50 was 5.01 µM (active).

For the compound `C[C@@]12C[C@H](O)[C@@H]3[C@H](CCC4=CC(=O)CC[C@]43C)[C@H]1CC[C@@H]2c1csc(N)n1`, the activity, negative = inhibition is 0.854% [at 11.4 µM].

Take `Cc1ccc(-c2ccc(CCC(=O)O)n2CC2CCCO2)cc1` (configuration not stated): the AC50 result was “inactive”.

For the compound `COC(=O)c1scc(C)c1NC(=O)Cc1ccccc1`, the AC50 result was “inactive”.

Consider `NC/C=C\C(=O)O`, for which the AC50 result is “inactive”.

In the case of `CCCCOC(=O)c1cc2c(cn1)[nH]c1ccccc12`, the AC50 is 7.94 µM (active).

Regarding `Cc1cc(C)c(C#N)c(SCc2cc3c(cc2Cl)OCO3)n1`, the AC50 was 3.16 µM (active).

Consider `CN(C)CC[C@@H](c1ccccc1)c1ccccn1`, for which the AC50 result was “inactive”.

For the compound `Cc1ccccc1-c1cncnc1NCc1ccccc1`, the activity, negative = inhibition is -7.47% [at 2.29 µM].

On to `COc1ccc(C(=O)N2CCC[C@@]3(CCN(c4cccc(-c5ccccc5)c4)C3)C2)cc1`, for which the AC50 entry is “inactive”.

Consider `C[C@@](N)(Cc1ccc(O)cc1)C(=O)O`, for which the AC50 result was “inactive”.

In the case of `CCc1ccc(-c2ccc(C(=O)C(F)(F)F)[nH]2)cc1`, the AC50 entry was “inactive”.

As to `c1ccc(CSCCc2ccncc2)cc1`, the AC50 is 0.316 µM (active).

On to `c1ccc2c(-n3ccnc3)nc(-c3ccoc3)nc2c1`, for which the activity, negative = inhibition is -6.66% [at 2.29 µM].

For the compound `Cc1ccc(-n2c(-c3cc(C)n(C)n3)n[nH]c2=S)cc1`, the AC50 result was “inactive”.

Take `CCOC(=O)c1ccc(NC(=O)CC2NCCNC2=O)cc1` (configuration not stated): the AC50 result was “inactive”.

Consider `CN(C)C(=O)c1ccc(-c2nc(Nc3ccc(F)cc3)c3ccccc3n2)cc1`, for which the activity, negative = inhibition was -11.1% [at 2.29 µM].

For `CCCCN1C(=O)CCC(C(=O)O)C1c1ccccc1` (configuration not stated), the AC50 entry was “inactive”.

With `O=C(CCCCC(=O)Nc1c(I)cc(I)c(C(=O)O)c1I)Nc1c(I)cc(I)c(C(=O)O)c1I`, the AC50 result is “inactive”.

In the case of `O=c1c2ccccc2nc2n1CC/C2=C\c1ccccc1[N+](=O)[O-]`, the AC50 was 5.01 µM (active).

Take `COc1cc(S(C)=O)ccc1-c1nc2ncccc2[nH]1` (configuration not stated): the AC50 entry was “inactive”.

As for `CCC(=O)Nc1c2c(nc3c1CCC3)CCCC2`, the AC50 result was “inactive”.

As for `O=c1c2ccccc2nc(-c2ccc(Br)cc2)n1Cc1ccccc1`, the AC50 was 2.51 µM (active).

Consider `CCNc1nc(NCC)nc(ON=C(C)C)n1`, for which the AC50 result is “inactive”.

Regarding `CC(=O)c1cc(CC=C(C)C)c(O)cc1O`, the AC50 was 2.51 µM (active).

`COC(=O)[C@H](CCSC)NC(=O)C/C=C\[C@@H](C)[C@@H](CO)OC`: the activity, negative = inhibition is -1.66% [at 11.4 µM].

Regarding `NC(=O)CNC(=O)[C@@H]1CC2(CC(c3ccccc3)=NO2)CN1C(=O)c1ccc(Br)cc1` (some centres not stated), the AC50 entry is “inactive”.

As for `C[C@@H]1O[C@@H](n2cc(F)c(=O)[nH]c2=O)[C@H](O)[C@@H]1O`, the AC50 result is “inactive”.

Take `c1ccc(-c2noc(-c3ccc4ccccc4c3)n2)cc1`: the AC50 result is “inactive”.

With `CCc1cccc2c3c([nH]c12)[C@@](CC)(CC(=O)O)OCC3`, the activity, negative = inhibition was -43.4% [at 25.6 µM].

For `COc1ccccc1C1CC(c2c(-c3ccccc3)c3cc(Cl)ccc3[nH]c2=O)=NN1S(C)(=O)=O` (configuration not stated), the AC50 was 2.82 µM (active).

On to `O=C(c1ccncc1)N1CCC2(CC1)CCN(c1ccccc1)CC2`, for which the AC50 is 10 µM (active).

Consider `COc1ccc(NC(=O)COC(=O)c2c3c(nc4ccccc24)CCCC3)cc1`, for which the AC50 is 7.08 µM (active).

As to `Cc1cc2ccccc2n1CCNC(=O)C1CCCC1`, the AC50 result is “inactive”.

Turning to `O=c1cc(CN2CCN(c3ccc(F)cc3)CC2)c2cc3c(cc2o1)CCCC3`, the AC50 entry is “inactive”.

Regarding `CC(=O)NC1=NN(c2ccccc2)C(=O)C1`, the AC50 result was “inactive”.

Turning to `Cn1cccc1C(=O)N1CCC2(CCN(Cc3nccs3)CC2)CC1`, the AC50 result was “inactive”.

In the case of `O=C(N/C(=C\c1cccnc1)C(=O)N1CCOCC1)c1cccc(Br)c1`, the AC50 entry is “inactive”.

On to `CC1(C)Oc2ccc(C#N)cc2[C@H](N2CCCC2=O)[C@H]1O`, for which the AC50 result was “inactive”.

Turning to `COc1ccc(CNc2ncncc2-c2ccccc2CN(C)C)c(OC)c1`, the activity, negative = inhibition is -5.35% [at 2.29 µM].

Consider `Cl/C(=C\n1cncn1)c1ccc(Cl)cc1Cl`, for which the AC50 result is “inactive”.

As for `Nc1nc2c(nc(Br)n2[C@@H]2O[C@H]3COP(=O)(O)O[C@H]3[C@@H]2O)c(=O)[nH]1`, the AC50 result is “inactive”.

For the compound `CC(=O)Oc1cc(C(C)C)c(OCCN(C)C)cc1C`, the AC50 entry is “inactive”.

With `CCCC/C=C/C(NC(=O)c1ccco1)c1ccccc1` (configuration not stated), the AC50 was 15.8 µM (active).

For the compound `C[C@]12CC[C@H]3c4ccc(O)cc4CC[C@@H]3[C@H]1CC[C@@H]2OC(=O)CCC1CCCC1`, the activity, negative = inhibition is 17.9% [at 11.4 µM].

Turning to `N#Cc1c(-c2cccs2)nc(SCC(=O)c2cccs2)[nH]c1=O`, the AC50 is 0.708 µM (active).

For the compound `O=S1(=O)C=C(Oc2ccc3ccccc3c2)c2ccccc21`, the AC50 is 3.98 µM (active).

As to `COc1ccc(-n2c(=O)c(-c3cc(F)cc(F)c3)nc3cnc(N4CCNCC4)nc32)cc1`, the AC50 entry was “inactive”.

In the case of `CN(C)c1ccnc(-c2ccccc2C(F)(F)F)n1`, the activity, negative = inhibition is 10.1% [at 2.29 µM].

As for `OC[C@H]1NC[C@@H](O)[C@@H](O)[C@H]1O`, the AC50 entry is “inactive”.

Consider `COc1cc(/C=C2\SC(=S)N(Nc3ccccc3)C2=O)cc(OC)c1OC`, for which the AC50 is 6.31 µM (active).

As to `O=S(=O)(c1ccccc1)N1CCC2(CCCN(c3cccc(-c4ccccc4)c3)C2)CC1`, the AC50 entry is “inactive”.

With `CCN1/C(=C/c2ccc3cccc(C)c3[n+]2CC)Sc2ccccc21`, the AC50 entry is “inactive”.

As to `CN(C)S(=O)(=O)c1nc(Cl)c2[nH]cnc2n1`, the activity, negative = inhibition was 1.52% [at 11.4 µM].

Turning to `CC(C)(C)CC(C)(C)c1ccc(O)c(C[N+](C)(C)[O-])c1`, the activity, negative = inhibition is 0.733% [at 11.4 µM].

With `COc1ccc(N2CCN(C(CNC(=O)C3CCCCC3)c3cccnc3)CC2)cc1` (configuration not stated), the AC50 result is “inactive”.

Consider `Fc1ccc(SCCc2ccncc2)cc1`, for which the AC50 is 2 µM (active).

For `CCCN=C(N)NCCC[C@H](N)C(=O)O`, the AC50 was 3.98 µM (active).

Regarding `Cc1sc(NC(=O)/C=C/c2ccc(C(C)C)cc2)c(C#N)c1C`, the AC50 entry is “inactive”.

Regarding `CCOc1ccccc1NC(=O)C(=O)NCC1CCCN1CC` (configuration not stated), the AC50 result is “inactive”.

With `Cc1ccc2nc(Nc3nc(-c4ccccc4)cc(=O)[nH]3)nc(C)c2c1`, the AC50 was 2.82 µM (active).

For `O=C(Nc1ccccc1C(=O)NCCc1ccccc1)c1ccco1`, the half-maximal activity concentration (AC50) is 2.82 µM (active).

`CS(=O)(=O)N1CCC2(CC1)CN(c1ccncc1)C2`: the AC50 is 15.8 µM (active).

In the case of `Cc1ccc(Cc2cnc(NC(=O)c3cccs3)s2)cc1`, the AC50 was 8.91 µM (active).

`COc1ccc(N2C(=O)NC(NC(=O)c3ccncc3)(C(F)(F)F)C2=O)cc1` (configuration not stated): the AC50 was 6.31 µM (active).

Take `COc1ccc([C@@H](C)c2cc3c(cc2O)OCO3)cc1`: the AC50 is 1.58 µM (active).

On to `CC1(C)CC(=O)C(C(c2cccc(O)c2O)C2C(=O)CC(C)(C)CC2=O)C(=O)C1`, for which the activity, negative = inhibition is 3.72% [at 11.4 µM].
